Results filed as inconclusive are left out. The source made the active and inactive calls. Unless noted, calls follow the shape of the dose curve; as a rule, active = well fitted curve in the direction sought with a large enough effect in the repeat runs; inconclusive = weak or mixed curves; inactive = no such curve, though single readings can be large; an effect the other way counts as inactive or inconclusive.
Legend:
[1] = qHTS assay to identify small molecule antagonists of the retinoid acid receptor (RAR) signaling pathway - cell viability counter screen (AID 1159551); also: nearly all actives have a fitted effect of over 35% in size
Method in brief: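 Following overnight attachment, C3RL4 reporter cells received DMSO-dissolved compounds and then retinol (1 uM final). Six hours later at 37 C, ATP content was measured by CellTiter-Glo luminescence.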

[2] = qHTS assay to identify small molecule antagonists of the retinoic acid receptor (RAR) signaling pathway (AID 1159552; also: nearly all actives have a fitted effect of over 50% in size)
Method in brief: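 Quantitative HTS in C3RL4 RARE-luciferase reporter cells. Compounds were added with 1 uM (final) retinol; luminescence was read after 6 hr.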

[3] = qHTS assay to identify small molecule agonists of the retinoic acid receptor (RAR) signaling pathway (AID 1159553)
Method in brief: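 Cell line C3RL4, RARE luciferase reporter. Treatment: compounds in DMSO, 6 hr, 37 C, 5% CO2, after overnight plating. Detection: luminescence, 30 min RT after reagent.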

[4] = qHTS assay to identify small molecule antagonists of the estrogen related receptor (ERR) signaling pathway from Tox21 library - cell viability counter screen (AID 1224834); also: nearly all actives have a fitted effect of over 30% in size
Method in brief: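 Viability readout (CellTiter-Fluor fluorescence, 30 min at 37 C) multiplexed with the ERR assay; cells treated 17.5 h at 37 C with compounds delivered in DMSO.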

[5] = biological target: Luciferin 4-monooxygenase (Photinus pyralis) (UniProt P08659); assay: qHTS assay to identify small molecule inhibitors of firefly luciferase (AID 1224835); also: nearly all actives have a fitted effect of over 25% in size
Method in brief: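 Biochemical qHTS: compounds run as interplate titrations against purified firefly enzyme, with D-luciferin and ATP each at its KM concentration. Light output recorded by CCD imaging.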

[6] = qHTS assay to identify small molecule agonists of the constitutive androstane receptor (CAR) signaling pathway - cell viability counter screen (AID 1224836); also: nearly all actives have a fitted effect of over 45% in size
Method in brief: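 Counter screen multiplexed with the CAR reporter readout: HepG2 cells co-transfected with hCAR and the CYP2B6-2.2kb construct receive a 15-concentration compound series and 0.75 uM PK11195 (final), then CellTiter-Fluor fluorescence is read after 23 h.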

[7] = qHTS assay to identify small molecule antagonists of the constitutive androstane receptor (CAR) signaling pathway - cell viability counter screen (AID 1224837); also: nearly all actives have a fitted effect of over 45% in size
Method in brief: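 Fluorescence from CellTiter-Fluor served as the viability signal. Human hepatoma HepG2 cells stably bearing hCAR and CYP2B6-2.2kb received compound plus CITCO (50 nM final) for 23 hr.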

[8] = biological target: Nuclear receptor subfamily 1 group I member 3 (Homo sapiens) (UniProt Q14994); assay: qHTS assay to identify small molecule antagonists of the constitutive androstane receptor (CAR) signaling pathway (AID 1224838);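 also: HepG2 cells stably expressing hCAR with CYP2B6 luciferase reporter stimulated by CITCO; nearly all actives have a fitted effect of over 40% in size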
Method in brief: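 Quantitative HTS in double-stable HepG2-CYP2B6-hCAR cells. After 4 h plating, cells get compound (15 concentrations) and CITCO at 50 nM final, incubate 24 h at 37 C, then ONE-Glo luminescence is read.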

[9] = biological target: Nuclear receptor subfamily 1 group I member 3 (Homo sapiens) (UniProt Q14994); assay: qHTS assay to identify small molecule agonists of the constitutive androstane receptor (CAR) signaling pathway (AID 1224839); also: nearly all actives have a fitted effect of over 15% in size
Method in brief: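 A 15-concentration quantitative screen uses HepG2 cells co-transfected stably with human CAR and CYP2B6-2.2kb reporter. Treatment lasts 24 h with 0.75 uM PK11195 final present; ONE-Glo luminescence is the signal.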

[10] = qHTS assay to identify small molecule antagonists of the estrogen related receptor signaling pathway with the pleiotropic PPARgamma coactivator (PGC) from Tox21 10K library - cell viability counter screen (AID 1224840; active = well fitted cell-killing curve with a large enough effect in the repeat runs, not every such curve was filed as active; also: nearly all actives have a fitted effect of over 40% in size)
Method in brief: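 Compounds in DMSO, alongside positive and negative controls, were pinned onto PGC/ERR cells (2,000 per well). Exposure lasted 17.5 hours at 37 C, followed by a 30-minute CellTiter-Fluor incubation and fluorescence reading.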

[11] = biological target: Thyrotropin receptor (Homo sapiens) (UniProt P16473); assay: qHTS assay to identify small molecule agonists of the thyroid stimulating hormone receptor (TSHR) signaling pathway (AID 1224843; calls by dose curve; also: nearly all actives have a fitted effect of over 45% in size)
Method in brief: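 TSHR-HEK293 cells in agonist mode, 30 min room-temperature step, then cAMP measured by competitive HTRF (cAMP-d2 with anti-cAMP cryptate) after 1 h at room temperature. Tested at 15 concentrations in triplicate.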

[12] = qHTS assay to identify small molecule agonists of the hypoxia (HIF-1) signaling pathway - cell viability counter screen (AID 1224844; calls by dose curve; also: nearly all actives have a fitted effect of over 50% in size)
Method in brief: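 Luminescent ATP content (CellTiter-Glo, 30 min, room temperature) served as the viability measure in HRE-bla ME-180 cells exposed to compounds for 17 hrs in low-serum medium (0.5% dialyzed FBS).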

[13] = qHTS assay to identify small molecule agonists of H2AX (AID 1224845; active = well fitted activation curve with a large enough effect in the signal ratio in the repeat runs, not every such curve was filed as active; the % refers to the signal ratio)
Method in brief: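 Wild-type CHO-K1 cells, plated overnight, exposed 3hr at 37C to 15 concentrations (0.76% DMSO final). Lysed, then HTRF anti-pH2AX (S139) cryptate and anti-H2AX-d2 antibodies, 24 hr room temperature; 665/620 nm emission read.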

[14] = qHTS assay to identify small molecule agonists of the hypoxia (HIF-1) signaling pathway (AID 1224846; active = well fitted activation curve with a large enough effect in the signal ratio in the repeat runs, not every such curve was filed as active; the % refers to the signal ratio)
Method in brief: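 Measured by blue/green FRET after loading CCF4-AM: beta-lactamase expressed from a hypoxia response element in ME-180 cells. Test agents were delivered in DMSO and left 17 hrs; cells had been plated 5 hrs earlier in low-serum (0.5% dialyzed FBS) medium.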

[15] = qHTS assay to identify small molecule agonists of H2AX - cell viability counter screen (AID 1224847; calls by dose curve; also: top concentration of the series differs between compounds; nearly all actives have a fitted effect of over 30% in size)
Method in brief: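 We seed wild-type CHO-K1 cells overnight, treat them for 3 hr at 37C with compounds in 15-concentration series, and quantify remaining viability by CellTiter-Glo luminescence.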

[16] = qHTS RealTime-Glo MT Cell Viability Assay in HepG2 cells - 24 hour (AID 1224867); also: nearly all actives have a fitted effect of over 50% in size
Method in brief: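 HepG2 suspension premixed with RealTime-Glo reagents is plated at 600 cells per well and left 5 h at 37 C/5% CO2. Compounds in DMSO then go in, and bioluminescence reflecting viable cell number is recorded over 40 h.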

[17] = qHTS assay to identify small molecule antagonists of the estrogen related receptor signaling pathway with the pleiotropic PPARgamma coactivator (PGC) from Tox21 10K library (AID 1224841; call rule not given here; also: actives are mostly falling curves and most rising ones were filed inactive; nearly all actives have a fitted effect of over 50% in size)
Method in brief: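 Compound exposure ran 18 hours at 37 C in PGC/ERR cells (2,000/well) that had first rested 6 hours in a 37 C/5% CO2 incubator. Luciferase activity was then detected with One-Glo after a 30-minute room-temperature step.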

[18] = qHTS assay to identify small molecule agonists of the estrogen related receptor signaling pathway with the pleiotropic PPARgamma coactivator (PGC) from Tox21 10K library (AID 1224842); also: nearly all actives have a fitted effect of over 15% in size
Method in brief: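 PGC/ERR reporter cell line, 2,000 cells per well, incubated 6 h at 37 C before 23 nL compound in DMSO was added. After 18 h at 37 C, One-Glo luminescence read following 30 min at room temperature.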

[19] = qHTS assay to identify small molecule antagonists of the estrogen related receptor (ERR) signaling pathway from Tox21 library (AID 1224848); also: nearly all actives have a fitted effect of over 50% in size
Method in brief: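 ERR reporter cell line (from NTP) seeded 2,000 cells/well, rested 6 h at 37 C/5% CO2, then pin-dosed with compounds in DMSO. After 18 h at 37 C, ONE-Glo added; luminescence read after 30 min at room temperature.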

[20] = qHTS assay to identify small molecule agonists of the estrogen related receptor (ERR) signaling pathway from Tox21 library (AID 1224849; calls by dose curve; also: nearly all actives have a fitted effect of over 15% in size); conditions: ERR reporter cell line, ONE-Glo luciferase, 18 h; at 92.4 µM (top of the series) unless noted
Method in brief: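 We plated ERR reporter cells, waited 6 h, added compounds in DMSO by pin tool and incubated them 18 h at 37 C. ONE-Glo was then added and luminescence read after 30 min.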
% is scaled to controls: 0 for no effect and ±100 for the full control effect.

Sequence of Luciferin 4-monooxygenase (Photinus pyralis) (P08659 whole entry, looked up): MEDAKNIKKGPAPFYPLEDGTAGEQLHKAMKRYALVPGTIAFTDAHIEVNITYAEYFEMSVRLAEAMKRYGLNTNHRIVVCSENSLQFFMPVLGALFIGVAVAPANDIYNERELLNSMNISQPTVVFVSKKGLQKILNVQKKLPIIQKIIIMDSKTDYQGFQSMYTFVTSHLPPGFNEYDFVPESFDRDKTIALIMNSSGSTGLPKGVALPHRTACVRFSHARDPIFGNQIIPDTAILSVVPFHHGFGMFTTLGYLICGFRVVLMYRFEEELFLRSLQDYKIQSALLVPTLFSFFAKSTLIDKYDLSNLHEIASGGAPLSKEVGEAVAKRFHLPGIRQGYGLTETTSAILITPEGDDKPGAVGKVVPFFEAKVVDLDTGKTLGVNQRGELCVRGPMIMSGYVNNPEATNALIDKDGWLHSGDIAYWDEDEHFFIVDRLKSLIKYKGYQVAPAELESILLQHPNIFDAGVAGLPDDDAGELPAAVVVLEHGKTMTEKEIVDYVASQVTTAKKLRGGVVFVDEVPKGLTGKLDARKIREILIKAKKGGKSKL
Sequence of Nuclear receptor subfamily 1 group I member 3 (Homo sapiens) (Q14994 whole entry, looked up): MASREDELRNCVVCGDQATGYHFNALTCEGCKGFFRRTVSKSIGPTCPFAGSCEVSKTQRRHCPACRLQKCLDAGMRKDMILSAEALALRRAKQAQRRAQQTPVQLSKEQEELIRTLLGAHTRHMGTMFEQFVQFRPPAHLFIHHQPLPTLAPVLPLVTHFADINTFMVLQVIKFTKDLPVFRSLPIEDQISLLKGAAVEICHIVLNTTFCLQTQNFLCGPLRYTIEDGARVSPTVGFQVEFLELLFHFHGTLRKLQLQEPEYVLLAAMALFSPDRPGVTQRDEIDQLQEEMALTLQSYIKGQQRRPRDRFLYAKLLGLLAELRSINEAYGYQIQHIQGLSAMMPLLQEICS
Sequence of Thyrotropin receptor (Homo sapiens) (P16473 whole entry, looked up): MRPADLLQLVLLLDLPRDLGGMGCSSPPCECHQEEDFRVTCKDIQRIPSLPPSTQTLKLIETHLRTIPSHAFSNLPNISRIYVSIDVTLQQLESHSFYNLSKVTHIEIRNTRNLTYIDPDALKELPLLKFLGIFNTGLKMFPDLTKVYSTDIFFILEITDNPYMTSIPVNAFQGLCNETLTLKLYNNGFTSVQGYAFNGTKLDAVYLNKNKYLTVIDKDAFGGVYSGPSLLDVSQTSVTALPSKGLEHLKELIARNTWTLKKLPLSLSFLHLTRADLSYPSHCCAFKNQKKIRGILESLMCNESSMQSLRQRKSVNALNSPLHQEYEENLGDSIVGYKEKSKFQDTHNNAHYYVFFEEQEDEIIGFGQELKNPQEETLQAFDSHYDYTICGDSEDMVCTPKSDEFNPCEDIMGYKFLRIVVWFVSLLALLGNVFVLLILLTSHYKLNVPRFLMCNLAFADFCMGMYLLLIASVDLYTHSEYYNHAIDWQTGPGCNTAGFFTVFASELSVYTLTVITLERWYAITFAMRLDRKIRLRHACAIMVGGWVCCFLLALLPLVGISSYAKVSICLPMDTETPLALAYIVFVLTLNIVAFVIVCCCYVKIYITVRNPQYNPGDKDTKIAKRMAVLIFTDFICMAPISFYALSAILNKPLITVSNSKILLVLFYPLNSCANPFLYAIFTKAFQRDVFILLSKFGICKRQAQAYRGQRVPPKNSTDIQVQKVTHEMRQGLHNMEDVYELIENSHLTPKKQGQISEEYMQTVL

COC(=O)c1cc(Cl)c(NC(C)=O)cc1OC
inactive: outcome [1] | outcome [2] | Potency [3] | outcome [4] | Potency [5] | outcome [6] | outcome [7] | outcome [8] | Potency [9] | outcome [10] | Potency [11] | outcome [12] | outcome [13] | outcome [14] | outcome [15] | outcome [16]

CC/C=C/CCCCCCCCCCOC(C)=O
inactive: outcome [1] | outcome [2] | Potency [3] | outcome [4] | Potency [5] | outcome [6] | outcome [7] | outcome [8] | Potency [9] | outcome [10] | Potency [17] | Potency [18] | Potency [11] | outcome [12] | outcome [13] | outcome [14] | outcome [19] | activity change, positive = activation [20] 0.111% | outcome [16]

CN(C)c1cc(NC(=O)CNC(C)(C)C)c(O)c2c1C[C@H]1C[C@H]3[C@H](N(C)C)C(=O)C(C(N)=O)=C(O)[C@@]3(O)C(=O)C1=C2O
inactive: outcome [1] | outcome [2] | Potency [3] | outcome [4] | Potency [5] | outcome [6] | outcome [7] | outcome [8] | Potency [9] | outcome [10] | Potency [17] | outcome [14] | outcome [19] | activity change, positive = activation [20] 1.19% [at 42.5 µM] | outcome [16]

O=C(O)Cc1c(Cl)ccc(Cl)c1Cl
inactive: outcome [1] | outcome [2] | Potency [3] | outcome [4] | Potency [5] | outcome [6] | outcome [7] | outcome [8] | Potency [9] | outcome [10] | Potency [17] | Potency [18] | Potency [11] | outcome [12] | outcome [15] | outcome [19] | activity change, positive = activation [20] 6.33% | outcome [16]

CCCCOCCCC
inactive: outcome [1] | outcome [2] | Potency [3] | outcome [4] | Potency [5] | outcome [6] | outcome [7] | outcome [8] | Potency [9] | outcome [10] | Potency [17] | Potency [18] | Potency [11] | outcome [12] | outcome [13] | outcome [14] | outcome [19] | activity change, positive = activation [20] 4.99% | outcome [16]

NNC(=O)CCCCC(=O)NN
inactive: outcome [1] | outcome [2] | Potency [3] | outcome [4] | Potency [5] | outcome [6] | outcome [7] | outcome [8] | Potency [9] | outcome [10] | Potency [17] | Potency [18] | outcome [12] | outcome [13] | outcome [15] | outcome [19] | activity change, positive = activation [20] 0.359% | outcome [16]

CN(C)CCC[C@@]1(c2ccc(F)cc2)OCc2cc(C#N)ccc21
inactive: outcome [1] | outcome [2] | Potency [3] | outcome [4] | Potency [5] | outcome [6] | outcome [7] | outcome [8] | Potency [9] | outcome [10] | Potency [18] | Potency [11] | outcome [12] | outcome [13] | outcome [19] | activity change, positive = activation [20] -3.55% [at 42.5 µM] | outcome [16]
